The record followed here is PubChem BioAssay (NCI).

The panel holds about 83,000 compounds, 20% with a hit somewhere; the sample as a whole holds those more often.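 Cell lines were cultured in 96-well plates, exposed to a single compound concentration, and assessed for percent growth 48 hours later.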 Values without a mark were called inactive. Calls of active or inactive are those of the source. How the source made its calls: active means growth percent below 10; inactive means the rest.

Holding throughout (assay): NCI-60 one-dose screen, 48 h (100 = growth as untreated, 0 = no growth, -100 = all killed)
Common to all, as to conditions: 10 µM unless noted

In test [1] the test system is NCI-H23 lung.
In test [2] the test system is NCI-H226 lung.
Test [3] deals with NCI-H322M lung.
Test [4] concerns HOP-62 NSCLC.
Test [5] has as its system NCI-H460 lung.
Test [6] relates to HOP-92 NSCLC.
Test [7] relates to NCI-H522 lung.
The subject of test [8] is A549/ATCC NSCLC.
Test [9] has as its system 786-0 renal.
Test [10] concerns COLO 205 colon.
The subject of test [11] is DU-145 prostate.
For test [12], the system named is K-562 leukemia.
In test [13] the test system is MALME-3M melanoma.
The test system of test [14] is MDA-MB-231 breast.
The test system of test [15] is RXF 393 renal.
Test [16] has as its system SF-268 CNS.
In test [17] the test system is SF-295 CNS.
The test system of test [18] is SF-539 CNS.
Test [19] relates to UACC-257 melanoma.
Test [20] concerns M14 melanoma.

In the case of `CC(=O)c1cnc(-c2ccccc2)nc1CBr`, the growth in test [1] was 87.7%; in test [2] it was 92.1%; in test [3], 102%; in test [4], 94.3%; in test [5], 98.2%; in test [6] it was 58.7%. The growth in [7] was -23.4% (active); in test [8], 99%; in [9], 86.3%; in [10], 36.9%; in [11] it was 70.9%; in [12], 3.21% (active). For the same molecule, the growth in test [13] is 55.8%; in test [14], 66.4%; in test [15], 60%; in test [16], 84.8%; in test [17], 97.8%; in [18] it was 91.6%. Also, the figures for the growth in test [19] and in [20] were 95.3% and 69.8%, respectively.
For `O=C(CN1N=C(c2ccc(F)cc2)CCC1=O)Nc1nc2ccccc2s1`, the growth in test [1] is -26.2% (active); in test [2], 41.7%; in test [3], 95.1%; in test [4], -23.7% (active); in [5], 51.3%; in test [6], -77.1% (active). Moreover, the growth is -73.5% (active) in [7]; -48.8% (active) in [8]; -90.2% (active) in test [9]; 87.2% in test [10]; 84.6% in test [11]; 30.1% in test [12]. Also, the growth in test [13] was -70.4% (active); in test [14] it was -85.5% (active); in [15], 45.8%; in test [16], 48%; in [17], -46.9% (active); in test [18], -82.6% (active). The growth in [19] was 88.1%; in test [20], 41.4%.
In the case of `CCCn1c2cc(OCc3cn(-c4ccc(Cl)cc4)nn3)ccc2c2ccnc(C)c21`, the growth was 78.1% in test [1]; 69.5% in test [2]; 73% in test [3]; 70.1% in test [4]; 71.1% in test [5]; 50.5% in test [6]. For the same molecule, the growth is 66.4% in [7]; 70.8% in test [8]; 34.8% in test [9]; 44.1% in test [10]; 95.7% in test [11]; 34.9% in test [12]. The growth was 98.7% in test [13]; 64.6% in [14]; 73% in test [15]; 95.1% in [16]; 81.6% in test [17]; 87.3% in test [18]. Further, the growth in [19] is 61%; in test [20] it was 76.4%.
As to `N#CC(C#N)=C1NC(c2ccccc2)=C(c2ccccc2)C(c2ccccc2Cl)=C1C#N`, the growth in test [1] is 93.5%; in test [2] it was 108%; in test [3], 107%; in test [4], 109%; in test [5], 111%; in [6], 109%. Also, the growth in [7] is 85.5%; in test [8] it was 84%; in [9] it was 97.6%; in test [10] it was 123%; in test [11] it was 112%; in test [12] it was 98.1%. The growth is 108% in [13]; 110% in test [14]; 121% in test [15]; 109% in [16]; 101% in [17]; 108% in test [18]. Further, the results for the growth in test [19] and in test [20] were 75% and 106%, respectively.
Take `Nc1ccc(C2=NN(C(=O)c3cc(-c4ccc(Cl)cc4)nc4ccccc34)C(c3ccc(Cl)cc3)C2)cc1` (stereo not given): the growth is 50% in test [1]; 60.1% in test [2]; 45.2% in test [3]; 28.8% in test [4]; 17.2% in test [5]; 60.3% in [6]. Besides, the growth in [7] was 15.4%; in test [8], 43.8%; in test [9], 25.6%; in test [10], 22.6%; in test [11], 27.2%; in test [12], 13.2%. Further, the growth in [13] was 63%; in test [14] it was 63.2%; in test [15], -4.45% (active); in [16], 55%; in test [17] it was 18.2%; in test [18], 8.98% (active). The growth in test [19] was 57.5%; in test [20], 6.28% (active).
As to `COc1ccc(NC(=O)Nc2ccc(Nc3nc(C)cc(Nc4ccc(C)cc4)n3)cc2)cc1`, the growth in test [1] was -57.2% (active); in test [2], -71.4% (active); in test [3], -74.7% (active); in test [4] it was -94.1% (active); in test [5], -74.2% (active); in [6], -54.1% (active). In addition, the growth in [7] was -74.8% (active); in test [8], -83% (active); in test [9] it was -93.8% (active); in test [10], -78.7% (active); in test [11], -95.8% (active); in [12], -60.9% (active). Further, the growth in [13] was -78.7% (active); in test [14], -75.8% (active); in [15], -80.7% (active); in [16], -67.9% (active); in test [17], -66% (active); in test [18], -89.5% (active). Besides, the growth in test [19] is -87.8% (active); in test [20], -82.9% (active).
On to `O=c1[nH]nc(-c2ccccc2)c2sc(NC(=S)Nc3ccc(Cl)cc3)nc12`, for which the growth is 86% in [1]; 89.3% in test [2]; 100% in test [3]; 79.4% in test [4]; 97.6% in [5]; 97.2% in test [6]. For the same molecule, the growth in test [7] was 68.6%; in test [8] it was 90.7%; in [9], 92.5%; in test [10], 101%; in [11], 94.8%; in test [12], 80.6%. Also, the growth in [13] was 105%; in test [14] it was 101%; in [15], 102%; in [16] it was 93.3%; in [17], 98.3%; in [18], 98%. In addition, the growth was 104% in [19] and 97.4% in test [20].
